Shown are actives, neighbours in structure and some others; about 3.6% of the full set was active somewhere.
BJeLR viability = BJeLR cell viability loss | BJeLR (HRASV12) viability, CellTiter-Glo ATP luminescence, 48 h | inhibition, % (concentration not given with the values) | hit rate 0.17% among 300,000; in the data active = inhibition above about 50%; inconclusive = no clear call, values can overlap the other calls
SARS 3CLpro inh = SARS-CoV 3CLpro protease inhibition; P0C6X7; recombinant SARS-CoV 3CLpro, quenched FRET peptide cleavage; inhibition, % at 6 µM; hit rate 0.14% among 290,000; in the data active = inhibition above about 12%
BoNT F protease = blocks Botulinum neurotoxin F light chain protease; Multiplex microsphere protease cleavage assay, flow cytometry; inhibition, % at 10 µM; hit rate 0.22% among 360,000; AID 588497; in the data active = inhibition above about 35%, passing the limit was not always enough; inconclusive = no clear call, values can overlap the other calls; also: plate controls were buffer without enzyme for full effect and enzyme alone for no effect
Autofluor counter = counter-screen for toxin protease inhibitors: compound fluorescence. AID 624483. compound autofluorescence counterscreen, microsphere flow cytometry; hits give high values. fluorescence intensity (no concentration beside the values). hit rate 3.1% among 360,000; in the data active = fluorescence intensity above about 16000; inconclusive = no clear call, values can overlap the other calls
BoNT A protease = inhibitors of Botulinum neurotoxin A light chain protease; multiplex microsphere protease substrate cleavage, flow cytometry; inhibition, % at 10 µM; hit rate 0.17% among 360,000; AID 588499; also: plate controls were buffer without enzyme for full effect and enzyme alone for no effect
Anthrax LF inh2 = anthrax lethal factor protease inhibition | multiplex microsphere protease cleavage assay, LF | inhibition, % at 10 µM | hit rate 0.12% among 360,000; also: plate controls were buffer without enzyme for full effect and enzyme alone for no effect
Target sequence (P15917 whole entry, looked up): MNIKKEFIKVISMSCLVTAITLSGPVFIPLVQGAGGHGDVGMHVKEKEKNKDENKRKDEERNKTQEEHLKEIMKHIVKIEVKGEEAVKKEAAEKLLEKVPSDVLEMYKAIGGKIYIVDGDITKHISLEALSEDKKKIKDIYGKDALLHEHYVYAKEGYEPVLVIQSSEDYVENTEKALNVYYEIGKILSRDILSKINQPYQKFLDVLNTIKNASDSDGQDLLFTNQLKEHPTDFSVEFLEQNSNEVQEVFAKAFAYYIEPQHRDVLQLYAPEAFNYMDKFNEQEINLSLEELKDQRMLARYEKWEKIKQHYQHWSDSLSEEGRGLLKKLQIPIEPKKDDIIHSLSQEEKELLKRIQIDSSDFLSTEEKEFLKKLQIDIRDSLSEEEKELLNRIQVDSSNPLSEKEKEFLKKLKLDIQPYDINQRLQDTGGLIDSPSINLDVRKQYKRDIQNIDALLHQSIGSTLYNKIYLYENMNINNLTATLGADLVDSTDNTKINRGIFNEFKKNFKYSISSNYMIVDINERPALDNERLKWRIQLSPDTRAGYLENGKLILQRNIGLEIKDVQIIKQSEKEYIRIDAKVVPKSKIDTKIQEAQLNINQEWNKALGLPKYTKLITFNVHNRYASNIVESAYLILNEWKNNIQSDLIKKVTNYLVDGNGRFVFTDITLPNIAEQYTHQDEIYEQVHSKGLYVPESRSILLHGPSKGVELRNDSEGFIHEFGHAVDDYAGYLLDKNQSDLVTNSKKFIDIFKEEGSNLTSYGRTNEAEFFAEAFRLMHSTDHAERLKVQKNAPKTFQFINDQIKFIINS
* marks the source's active call; other numbers are inactive results; ? = inconclusive; · = no result given. Rule as the data show it, unless noted: active = inhibition above about 30%; inconclusive = no clear call, values can overlap the other calls; inactive = below that.

SMILES	BJeLR viability	SARS 3CLpro inh	BoNT F protease	Autofluor counter	BoNT A protease	Anthrax LF inh2
CCn1cc([N+](=O)[O-])c(=O)c2cc(F)c(N3CCOCC3)cc21	-6	-3	10	3561	-2	2
O=c1oc2ccccc2cc1-c1csc(Cc2nc(-c3ccc(Br)cc3)cs2)n1	7	-2	0	16508*	?	1
Cc1cc([N+](=O)[O-])nn1CC(=O)N(C)C1CCCCC1	2	-3	0	5158	-1	-1
Cc1nc2ccccc2c(=O)n1-c1ccc([N+](=O)[O-])cc1	-10	-4	3	3535	-2	-16
Cn1c(=O)c(C(=O)c2ccccc2)nc2ccccc21	-3	-2	-6	2379	1	0
N/C(=N\OC(=O)Cc1cccs1)c1ccccc1	-2	4	1	?	2	-1
O=C(NCN1CCc2ccccc2C1)c1ccccc1	13	1	-6	17046*	-2	-1
COc1ccc(OC)c(NC(=O)CSc2nnc(NC(=O)c3ccco3)s2)c1	5	4	-14	?	-5	-4
Cc1nc(N)sc1-c1nnc(SCC(=O)Nc2ccccc2C(F)(F)F)n1C	4	-5	-4	22790*	-2	-1
O=C(Cc1ccccc1)N1CCC(c2nc(-c3ccc(F)cc3)no2)CC1	-2	3	12	16726*	10	-10
O=C1C2CC=CCC2C(=O)N1c1ccc(OCC(O)Cn2nnc3ccccc32)cc1 (stereo not given)	-1	3	-9	25583*	-5	-4
O=C1C(C=NCCCN2CCCC2=O)=C(O)c2ccccc21	8	-4	0	19393*	1	-2
CC1(c2ccc3c(c2)OCCO3)NC(=O)N(CC(=O)Nc2ccccc2F)C1=O (stereo not given)	·	·	?	?	3	-4
CCOc1ccc(CCNC(=O)CS(=O)Cc2nc(-c3ccc(C)cc3)oc2C)cc1OCC (stereo not given)	-5	4	·	·	·	·
Cc1cc(CSc2ccc(Cl)cc2)ccc1N	·	·	-7	4142	0	-6
CCOC(=O)c1cnn(CCOC(=O)c2ccccc2)c1NC(=O)c1ccccc1	-9	-2	18	1870	2	9
O=C(c1cccc(S(=O)(=O)N2CCOCC2)c1)N1CCCCCC1	-6	-2	-2	23147*	-2	2
CCCNC(=O)C[C@H]1C[C@H]2c3cc(NC(=O)Nc4ccc(F)cc4)ccc3O[C@H]2[C@@H](CO)O1	·	·	-9	2960	-1	5
Cc1nnc(N2CCCC(C(=O)NCc3ccc(OC(C)C)cc3)C2)c2nn(-c3ccccc3)c(C)c12 (stereo not given)	-15	2	13	24028*	-11	-4
O=S(=O)(c1cccc(-n2cnnn2)c1)N1CCOCC1	-14	-2	0	5253	0	-2
Cc1cc(C)n2nc(SCc3c(F)cccc3Cl)nc2n1	8	0	0	2833	1	18
O=C(CC1C(=O)NCCN1C(=O)Nc1ccccc1)Nc1ccc2c(c1)OCO2 (stereo not given)	-5	-4	1	2326	0	-7
Cc1cccc(NS(=O)(=O)c2ccc(Br)s2)n1	-5	0	1	19822*	2	1
CC/C(C)=N\Nc1nc(-c2cc3cc(OC)ccc3oc2=O)cs1	9	-2	3	5835	2	-1
Cc1cc(N2CCN(c3ccccc3)CC2)n2c(n1)nc1ccccc12	-12	2	8	23762*	?	2
SMILES	BJeLR viability	SARS 3CLpro inh	BoNT F protease	Autofluor counter	BoNT A protease	Anthrax LF inh2
CC(=O)N1CCN(Cc2ccc(Br)s2)CC1	-10	-3	3	22754*	1	-2
CC(C)c1ccc(NC(=O)C2CCN(S(=O)(=O)c3ccc4c(c3)C(C)(C)C(=O)N4C)CC2)cc1	10	1	-5	5648	0	-10
CN(C)C(=O)N(CCCN1CCOCC1)Cc1cccc2ccccc12	0	-3	-3	4228	0	4
CCOC(=O)c1c(C)c(C(=O)NCc2ccc3c(c2)OCO3)c(C)n1C	-9	0	-8	16759*	-2	-2
CCOC(=O)CCC(=O)Nc1ccccc1C(N)=O	-3	1	-3	22534*	?	-5
CCSc1ccccc1C(=O)NCc1ccc(S(N)(=O)=O)cc1	6	-1	-2	23721*	-1	0
CC(/C=N/NC(=O)Cc1cccn1C)=C\c1ccco1	2	6	-6	22954*	?	-7
O=C(NC(=S)NCCN1CCOCC1)c1ccc(Cl)cc1	-5	-14	54*	2220	6	1
CC(=O)C1=C(C)NC(=O)CC1c1ccc(F)cc1 (stereo not given)	-5	2	-1	4231	-1	-4
O=C(Nc1nccs1)c1cn2ccccc2n1	12	-3	0	5249	0	-4
CCn1c(=O)[nH]c(=O)c2c(N)c(C(=O)c3cc(F)ccc3F)sc21	9	3	-2	5646	1	-2
O=C(Nc1ccc(CN2CCOCC2)cc1)c1ccccc1F	-11	-1	?	?	?	?
COc1cc(C2=NOC(C(=O)Nc3ccc4c(c3)OCO4)C2)cc(OC)c1OC (stereo not given)	3	-5	-33	3272	1	-12
Cn1c(Cc2cccs2)nnc1SCC(=O)N1CCCc2ccccc21	0	1	-15	4080	1	0
CCOC(=O)N1CCC(n2c(SCC(=O)NCCc3ccc(S(N)(=O)=O)cc3)nc3ccccc3c2=O)CC1	0	5	-5	4747	-1	-4
Cc1ccc2c(c1C)OC(=O)CC2(C)C	11	-1	2	9342	0	0
COc1ccc(NS(=O)(=O)c2ccc(OC)c(OC)c2)cc1OC	-7	-2	-4	4547	-1	-5
Cc1nn(CC(O)CN2c3ccccc3Sc3ccccc32)c(C)c1Br (stereo not given)	-4	2	3	2667	0	-3
O=C(CN1CCOCC1)Nc1ccc(-c2nc3ccccc3[nH]2)cc1	-9	1	-5	23886*	-2	0
CC(C)OC(=O)c1c2c(n3ccccc13)C(=O)c1ccccc1C2=O	-11	2	23	5595	79*	38*
COc1ccc(C(=O)Nc2ccccc2C(=O)N(Cc2ccco2)C(C(N)=O)C(C)C)cc1 (stereo not given)	-2	-1	3	22943*	0	-2
Cc1ccc(S(=O)(=O)NC(=O)C2(C)CCN2C(=O)CC2CCCCC2)nc1 (stereo not given)	·	·	8	3946	0	2
COc1ccc(C(=O)OCCN=C2NS(=O)(=O)c3ccccc32)cc1OC	-13	3	7	21489*	7	2
c1csc(-c2nnc(-c3ccc(N4CCOCC4)cc3)o2)c1	0	2	2	20353*	1	-2
O=S(=O)(c1ccc(Br)s1)N1CCN(c2ccccn2)CC1	-1	-1	6	8013	0	4
